# Experiments:
# Test in all cases: yeast three-hybrid, YBZ-1, SC-Leu-His + 0.5 mM 3-AT, 4 days
# Settings in all cases: tags: N-Gal4 AD-HA kept; label: inside an RPR1-promoter hybrid RNA with tandem MS2 sites; ssRNA
# PUM1 PUF domain R3-GCD = PUM1 PUF domain R3-GCD (Homo sapiens, UniProt Q14671 828-1176, C935G;R936C;Q939D)
# Summary of the method: (§1)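 Pumilio-1 PUF domain libraries, randomized (NNK) at the three base-contacting residues of each repeat, were co-expressed with matching RNA elements from a centromeric plasmid in strain YBZ-1 (LexA–MS2 coat fusion, HIS3 reporter). Transformants were plated on SC-Leu (input) and SC-Leu-His + 0.5 mM 3-AT (selection) for four days, and repeat regions were PCR-amplified and Illumina-sequenced. The interaction score is the log2 change in variant frequency from input to selection, with pseudocount 1 where absent.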
# PUM1 PUF domain R3-VRE = PUM1 PUF domain R3-VRE (Homo sapiens, UniProt Q14671 828-1176, C935V;Q939E)
# PUM1 PUF domain R3-VRE, sequence (Q14671 828-1176 C935V/Q939E): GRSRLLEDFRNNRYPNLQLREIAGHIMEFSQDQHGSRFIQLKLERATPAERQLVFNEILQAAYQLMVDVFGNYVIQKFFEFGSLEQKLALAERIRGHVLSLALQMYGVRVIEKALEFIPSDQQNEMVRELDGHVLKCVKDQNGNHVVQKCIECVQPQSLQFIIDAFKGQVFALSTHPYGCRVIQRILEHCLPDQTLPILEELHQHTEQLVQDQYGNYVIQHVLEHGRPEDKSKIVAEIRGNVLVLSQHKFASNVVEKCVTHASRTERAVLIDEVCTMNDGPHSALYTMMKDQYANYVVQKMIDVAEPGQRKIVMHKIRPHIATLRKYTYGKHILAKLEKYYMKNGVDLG
# Summary of the method: as §1
# PUM1 PUF domain R3-LWM = PUM1 PUF domain R3-LWM (Homo sapiens, UniProt Q14671 828-1176, C935L;R936W;Q939M)
# PUM1 PUF domain R3-LWM, sequence (Q14671 828-1176 C935L/R936W/Q939M): as the sequence (Q14671 828-1176 C935V/Q939E) above, with V108L, R109W, E112M counted along it
# Summary of the method: as §1
# PUM1 PUF domain R1-RWV = PUM1 PUF domain R1-RWV (Homo sapiens, UniProt Q14671 828-1176, S863R;R864W;Q867V)
# PUM1 PUF domain R1-RWV, sequence (Q14671 828-1176 S863R/R864W/Q867V): as the sequence (Q14671 828-1176 C935V/Q939E) above, with S36R, R37W, Q40V, V108C, E112Q counted along it
# Summary of the method: as §1
# PUM1 PUF domain R1-KRV = PUM1 PUF domain R1-KRV (Homo sapiens, UniProt Q14671 828-1176, S863K;Q867V)
# PUM1 PUF domain R1-KRV, sequence (Q14671 828-1176 S863K/Q867V): as the sequence (Q14671 828-1176 C935V/Q939E) above, with S36K, Q40V, V108C, E112Q counted along it
# Summary of the method: as §1
# PUM1 PUF domain R8-PWV = PUM1 PUF domain R8-PWV (Homo sapiens, UniProt Q14671 828-1176, N1122P;Y1123W;Q1126V)
# PUM1 PUF domain R8-PWV, sequence (Q14671 828-1176 N1122P/Y1123W/Q1126V): as the sequence (Q14671 828-1176 C935V/Q939E) above, with V108C, E112Q, N295P, Y296W, Q299V counted along it
# Summary of the method: as §1
# PUM1 PUF domain R4-TRA = PUM1 PUF domain R4-TRA (Homo sapiens, UniProt Q14671 828-1176, N971T;H972R;Q975A)
# PUM1 PUF domain R4-TRA, sequence (Q14671 828-1176 N971T/H972R/Q975A): as the sequence (Q14671 828-1176 C935V/Q939E) above, with V108C, E112Q, N144T, H145R, Q148A counted along it
# Summary of the method: as §1
# PUM1 PUF domain R4-LHR = PUM1 PUF domain R4-LHR (Homo sapiens, UniProt Q14671 828-1176, N971L;Q975R)
# PUM1 PUF domain R4-LHR, sequence (Q14671 828-1176 N971L/Q975R): as the sequence (Q14671 828-1176 C935V/Q939E) above, with V108C, E112Q, N144L, Q148R counted along it
# Summary of the method: as §1
# PUM1 PUF domain R4-PWA = PUM1 PUF domain R4-PWA (Homo sapiens, UniProt Q14671 828-1176, N971P;H972W;Q975A)
# PUM1 PUF domain R4-PWA, sequence (Q14671 828-1176 N971P/H972W/Q975A): as the sequence (Q14671 828-1176 C935V/Q939E) above, with V108C, E112Q, N144P, H145W, Q148A counted along it
# Summary of the method: as §1
# PUM1 PUF domain R3-GCD, sequence (Q14671 828-1176 C935G/R936C/Q939D): as the sequence (Q14671 828-1176 C935V/Q939E) above, with V108G, R109C, E112D counted along it
sequence,measurement,setting,value
GGCUAGAACUAGUGGAUCCCCCGGCGCCCGGCGGCUCGAGCCCGGGUAAGUGUAAGUAGUCUGCAUGCCGCCGGGCGCCAUGCCUGCAGGUCGACUCUAGAAAACAUG,binding signal,PUM1 PUF domain R3-GCD,3.94 log2 enrichment (interaction score)
same,binding signal,PUM1 PUF domain R3-VRE,4.15 log2 enrichment (interaction score)
same,binding signal,PUM1 PUF domain R3-LWM,5.54 log2 enrichment (interaction score)
GGCUAGAACUAGUGGAUCCCCCGGCGCCCGGCGGCUCGAGCCCGGGUAAGUGUAAAUUGUCUGCAUGCCGCCGGGCGCCAUGCCUGCAGGUCGACUCUAGAAAACAUG,binding signal,PUM1 PUF domain R1-RWV,2.59 log2 enrichment (interaction score)
same,binding signal,PUM1 PUF domain R1-KRV,6.82 log2 enrichment (interaction score)
GGCUAGAACUAGUGGAUCCCCCGGCGCCCGGCGGCUCGAGCCCGGGUAAGUGUAAAUCGUCUGCAUGCCGCCGGGCGCCAUGCCUGCAGGUCGACUCUAGAAAACAUG,binding signal,PUM1 PUF domain R1-RWV,3.55 log2 enrichment (interaction score)
same,binding signal,PUM1 PUF domain R1-KRV,3.51 log2 enrichment (interaction score)
GGCUAGAACUAGUGGAUCCCCCGGCGCCCGGCGGCUCGAGCCCGGGUAAGCGUAAAUAGUCUGCAUGCCGCCGGGCGCCAUGCCUGCAGGUCGACUCUAGAAAACAUG,binding signal,PUM1 PUF domain R8-PWV,2.69 log2 enrichment (interaction score)
GGCUAGAACUAGUGGAUCCCCCGGCGCCCGGCGGCUCGAGCCCGGGUAAGUGUAAAUAGUCUGCAUGCCGCCGGGCGCCAUGCCUGCAGGUCGACUCUAGAAAACAUG,binding signal,PUM1 PUF domain R8-PWV,3.54 log2 enrichment (interaction score)
same,binding signal,PUM1 PUF domain R3-VRE,3.18 log2 enrichment (interaction score)
same,binding signal,PUM1 PUF domain R4-TRA,3.73 log2 enrichment (interaction score)
GGCUAGAACUAGUGGAUCCCCCGGCGCCCGGCGGCUCGAGCCCGGGUAAGUGUAUAUAGUCUGCAUGCCGCCGGGCGCCAUGCCUGCAGGUCGACUCUAGAAAACAUG,binding signal,PUM1 PUF domain R4-LHR,4.01 log2 enrichment (interaction score)
same,binding signal,PUM1 PUF domain R4-PWA,5.17 log2 enrichment (interaction score)
GGCUAGAACUAGUGGAUCCCCCGGCGCCCGGCGGCUCGAGCCCGGGUAAGUGUACAUAGUCUGCAUGCCGCCGGGCGCCAUGCCUGCAGGUCGACUCUAGAAAACAUG,binding signal,PUM1 PUF domain R4-TRA,0.18 log2 enrichment (interaction score)
GGCUAGAACUAGUGGAUCCCCCGGCGCCCGGCGGCUCGAGCCCGGGUAAGUGUAAUUAGUCUGCAUGCCGCCGGGCGCCAUGCCUGCAGGUCGACUCUAGAAAACAUG,binding signal,PUM1 PUF domain R3-LWM,4.35 log2 enrichment (interaction score)
